Screens (PubChem)
Sm TGR block – blocks Schistosoma mansoni thioredoxin glutathione reductase; Q962Y6; purified TGR, DTNB reduction, TNB absorbance 405 nm; Potency, µM (titrated, usually from 114 µM), usual class: inhibitors; 3% of 360,000 active; also: nearly all actives have a fitted effect of over 60% in size
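First, TGR (20 nM dispensed) and NADPH were mixed with compound. Second, a 15 min room-temperature incubation followed. Third, further NADPH and then DTNB were added to start the reaction. Finally, TNB absorbance was monitored kinetically.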
Shiga toxin inh – blocks Shiga toxin action in Vero cells; Vero cells, Shiga toxin protein synthesis inhibition reporter; inhibition, % at 38.7 µM; 9.2% of 290,000 active; AID 2315; in the data active = inhibition mostly above about 28%, no sharp cut-off; inactive = mostly below about 43%
FBPA Giardia inh – blocks Giardia fructose-bisphosphate aldolase activity; purified Giardia FBPA; Potency, µM (top dose mostly 59.6 µM), actives largely listed as inhibitors; 0.71% of 290,000 active; also: nearly all actives have a fitted effect of over 55% in size
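40 nM FBPA preincubated 10 min at RT with compound (up to 57.5 uM final), then substrate plus GAPDH/TPI/NAD/arsenate coupling and diaphorase/resazurin added. Fluorescence read after 20 min at RT, 525/598 nm.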
LmPK inhibitor – inhibitors of Leishmania mexicana pyruvate kinase; Q27686; purified LmPK, Kinase-Glo ATP luminescence, 1 h; Potency, µM (titrated, usually from 57.5 µM), usual class: inhibitors; 0.37% of 290,000 active; AID 1721
Target sequence (Q27686 whole entry, looked up): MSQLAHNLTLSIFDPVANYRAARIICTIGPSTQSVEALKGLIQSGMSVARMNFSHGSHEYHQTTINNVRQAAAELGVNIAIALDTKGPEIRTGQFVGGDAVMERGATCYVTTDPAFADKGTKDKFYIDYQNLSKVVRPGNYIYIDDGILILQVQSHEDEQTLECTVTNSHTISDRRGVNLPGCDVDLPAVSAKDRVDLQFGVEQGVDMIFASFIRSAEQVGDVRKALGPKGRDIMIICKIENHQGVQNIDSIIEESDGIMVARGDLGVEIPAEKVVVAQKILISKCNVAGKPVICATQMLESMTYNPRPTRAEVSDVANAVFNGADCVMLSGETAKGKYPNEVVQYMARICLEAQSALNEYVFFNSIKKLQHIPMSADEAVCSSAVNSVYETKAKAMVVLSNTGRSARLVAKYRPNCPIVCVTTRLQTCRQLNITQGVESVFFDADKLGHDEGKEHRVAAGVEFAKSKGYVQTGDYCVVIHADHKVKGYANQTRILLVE
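Pyruvate kinase activity monitored as ATP production (luciferase luminescence). Conditions: 0.1 nM enzyme, 0.5 mM PEP, 0.1 mM ADP, 1 h, RT; normalized against uninhibited and no-enzyme wells.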
Cycloheximide cs – affects cycloheximide protein synthesis inhibition readout, counter-screen; cell reporter, cycloheximide protein synthesis inhibition counterscreen; 12% of 300,000 active; max response, %; in the data active = max response mostly above about 13%, no sharp cut-off; inactive = mostly below about 14%; also: read at 38.3 µM for the half of the compounds with a filed dose
Tb PYK inh – T. brucei pyruvate kinase inhibition | Q57TT1 | TbPYK enzyme, Kinase-Glo Plus ATP luminescence, 45 min | Potency, µM (highest dose often 76.8 µM), actives largely listed as inhibitors | 0.12% of 410,000 active; also: nearly all actives have a fitted effect of over 50% in size
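Activity of T. brucei pyruvate kinase was followed by Kinase-Glo Plus luminescence after the enzyme reacted 45 min at room temperature with 130 uM ADP (final) and substrate. Test compounds were added before ADP at multiple concentrations.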
Hits are given with their value; – = inactive; ? = inconclusive; · = no result shown; [ ] = another dose, or the depositor's remark. Only a selection was taken, and hits are over-represented in it overall. Unless noted, calls follow the shape of the dose curve; as a rule, active = well fitted curve in the direction sought with a large enough effect; inconclusive = small, poorly fitted or top-dose-only effect, or another doubt; inactive = no such curve, though single readings can be large; an effect the other way counts as inactive or inconclusive.

SMILES | Sm TGR block | Shiga toxin inh | FBPA Giardia inh | LmPK inhibitor | Cycloheximide cs | Tb PYK inh
CCc1cccc(NC(=O)C(Cc2ccccc2)NS(=O)(=O)c2ccc3c(c2)oc(=O)n3C)c1 (configuration not stated) | – | · | · | · | · | –
CCCCC1(Br)C(=O)N(c2ccccc2)N(c2ccccc2)C1=O | 14µM | · | · | · | · | ?
O=C(N/N=C/c1ccc[nH]1)c1c[nH]c2ccccc12 | – | 111 | – | – | 52 | –
Cc1c(O)nc(SC2CC(=O)N(c3ccccc3)C2=O)[nH]c1=O (configuration not stated) | ? | – | ? | – | – | –
CN(c1ccccc1)c1ccc(/C=C(\CCC(=O)O)c2nc3ccccc3s2)cc1[N+](=O)[O-] | – | – | – | – | 16 | –
C=C1C=CS(=O)(=O)N(C(C)C(=O)OC)C1 (configuration not stated) | · | – | – | · | – | ·
Cc1cccc(NC(=S)NC(=O)C(c2ccccc2)c2ccccc2)n1 | · | · | · | · | · | –
CCCN(CC(=O)Nc1ccccc1C)C(=O)CCl | 14.1µM | – | – | – | – | –
CN(NC(=O)NN(C)C(=O)c1ccccc1)C(=O)c1ccccc1 | · | · | · | · | · | –
Cc1cc(C)cc(NC(=S)Nc2ccc3cn[nH]c3c2)c1 | – | – | – | – | – | –
O=C(O)c1ccc(-c2ccc3cc(C45CC6CC(CC(C6)C4)C5)c(O)cc3c2)cc1 | · | 28.4 | – | · | 44.6 | ·
CC1CC(C(F)(F)F)n2nc(C(=O)O)cc2N1 (configuration not stated) | – | – | – | – | – | –
CCCSCCCNC(=O)c1ccc(NC(=O)C2=CSCCO2)cc1 | – | 67 | · | – | – | –
CN(C)C(=O)CSc1nnc(CCN)o1 | ? | – | – | – | – | –
CC(=O)c1ccc(-n2c(C)ccc2-c2ccccc2)cc1 | – | – | – | – | 28.9 | –
O=C(NCc1ccccn1)Nc1cccc(Cl)c1 | –[11.4 µM] | 43 | – | – | 29 | –
CCSc1ncc(Cl)c(C(=O)N(Cc2ccccc2)c2ccc(OC)cc2)n1 | – | · | · | · | · | –
Cc1ccc(NC(=O)CN(C)C(=O)CSc2nncn2C)cc1 | – | – | – | – | – | –
O=C(NC(=S)Nc1cccnc1)c1cc2ccccc2o1 | – | 57 | – | – | 46 | –
CC(C)Cn1c(/C=C/c2ccccc2)nc2ccccc21 | – | 59.1 | – | – | 39.4 | –
O=c1c(-c2ccc(Cl)cc2)nc2cnc(N3CCNCC3)nc2n1-c1ccccc1 | · | · | – | · | · | ·
COC(=O)[C@@]1(Cc2ccc(F)cc2)[C@H]2c3cc(C(=O)N(C)C)n(Cc4cc(F)c(F)c(F)c4)c3C[C@H]2CN1C(=O)c1ccccc1 | · | · | – | · | · | ·
O=C(O)c1ccc(Cn2cc(/C=C\[N+](=O)[O-])c3ccccc32)o1 | 3.2µM | – | – | – | – | –
COc1ccc(S(=O)(=O)N(CCc2ccccc2)CC(=O)NCc2ccc(C)cc2)cc1 | – | · | · | · | · | –
C/C=C/c1ccc(OCC(=O)Nc2ccc(C(N)=O)cc2)c(OC)c1 | – | – | – | – | – | –
SMILES | Sm TGR block | Shiga toxin inh | FBPA Giardia inh | LmPK inhibitor | Cycloheximide cs | Tb PYK inh
Cc1onc(-c2c(Cl)cccc2Cl)c1C(=O)NNc1ccccc1 | 50µM | – | – | – | – | –
O=C(O)c1nccnc1C(=O)Nc1ccc(Cl)cn1 | – | – | – | – | – | –
CC(=O)c1ccc(NC(=O)c2ccc3nc(-c4ccco4)c(-c4ccco4)nc3c2)cc1 | 0.79µM | – | ? | – | – | ?
O=C(Nc1cccc2nsnc12)c1ccc(F)cc1 | – | 50 | – | – | 30 | –
COc1ccc(N2CCN(C(=O)C(=O)c3c(C)[nH]c4ccccc34)CC2)cc1 | – | – | · | – | – | –
O=C(NCCSc1ccccc1)c1ccc(Br)cc1 | – | 81 | – | – | 48 | –
CCCNC(=O)c1cc(C)no1 | – | – | – | – | – | –
CC1(C(=O)Nc2ccc(Cl)c(Cl)c2)CCN1Cc1ccccc1OC(F)F (configuration not stated) | · | · | · | · | · | –
Cc1ccc(Cc2c(C)nc3nc(SCC(=O)NCc4ccco4)nn3c2C)cc1 | 40µM | – | – | – | – | –
CCN(CC)c1nn2c(=O)c(C(=O)NCc3ccc(OC)cc3OC)cnc2s1 | ? | · | · | · | · | –
Cc1nc(C)c(C(=O)OCC(=O)NCc2ccccc2)s1 | – | · | · | · | · | –
COc1cccc(CNC(=O)C2CCC(CNS(=O)(=O)c3ccc(Br)s3)CC2)c1 (configuration not stated) | – | · | · | · | · | –
Cc1ccc(NC(=O)Cn2nc(C)c3nn(-c4ccc(Cl)cc4)c(C)c3c2=O)cc1C | – | · | · | · | · | –
Cc1ccn2c(NCc3ccccc3)c(-c3cccs3)nc2c1 | · | 55 | – | – | 30 | –
COc1ccccc1-c1cc(C(=O)N2CCCc3ccccc32)no1 | – | 72 | – | – | 60 | –
O=S(=O)([N-]c1nc2ccccc2nc1-[n+]1ccc(-c2ccncc2)cc1)c1ccccc1 | – | 92.0 | – | – | 33.6 | –
Cc1cc(=O)oc(C)c1C(=O)NCc1c(F)cc(F)cc1F | – | – | – | – | 28 | –
O=C(Cn1cc(SCc2ccccc2Cl)c2ccccc21)N1CCCCCC1 | – | · | · | · | · | –
Cc1ccc(N2C(=O)CSC23C(=O)N(CC(=O)NCc2ccccc2)c2ccccc23)cc1C (configuration not stated) | – | · | · | · | · | –
Cc1ccc(OCCCOc2cccc3cccnc23)cc1C | – | – | – | – | 17 | –
O=c1[nH]c2ccc(NC(=S)NCc3ccccc3)cc2[nH]1 | 8.9µM | – | – | – | – | –
N#C/C(=C/c1ccc(N2CCOCC2)o1)c1ccc(Cl)cc1 | 1µM | – | ? | – | 36 | ?
O=C(COCc1cc(-c2cccs2)on1)Nc1cccc(Cl)c1Cl | – | · | · | · | · | –
CCNC(=O)C1CCCN(C(=O)c2cccc(Cl)c2)CC1 (configuration not stated) | · | · | · | · | · | –
CC(C)(C)NC(=O)c1ccccc1NC(=O)C1CC(=O)N(C2CCCCC2)C1 (configuration not stated) | – | – | – | – | – | –
SMILES | Sm TGR block | Shiga toxin inh | FBPA Giardia inh | LmPK inhibitor | Cycloheximide cs | Tb PYK inh
CC(C)N1CCCC(CNC(=O)CCc2nnc(CCCCc3ccccc3)o2)C1 (configuration not stated) | – | – | – | – | – | –
Cc1ccc(/C=C/C2=Cc3c(sc(NC(=O)CSc4n[nH]c(N)n4)c3C#N)C(C)(C)C2)o1 | 2.51µM | – | – | – | – | ·
Cc1ccc(NC(=O)c2cc(-c3cccs3)on2)cc1C | – | 169.6 | – | – | 56.9 | –
COc1ccc(OC)c(NC(=O)c2c(NCc3ccc(OC)c(OC)c3)sc3c2CCC(C)C3)c1 (configuration not stated) | – | · | · | · | · | –
CCN(CC(=O)Nc1ccc2c(c1)OCCO2)C(=O)CSCC(=O)Nc1ccc(C)cc1 | – | · | · | · | · | –
O=C(NCc1cccnc1)c1ccc(-c2ccccc2[N+](=O)[O-])o1 | – | 40.2 | – | – | – | –
COc1ccccc1/C=N/N1C(=O)c2cccc3cccc(c23)C1=O | – | – | – | – | – | –
CCOC(=O)c1c2c(c(=S)n(-c3ccccc3)c1N)CCC2 | ? | – | ? | – | – | –
C[C@@](O)(/C=C/[C@H]1CC=CC(=O)O1)[C@@H](C[C@@H](O)\C=C/C=C\C=C\CO)OP(=O)(O)O | · | – | –[12.9 µM] | · | – | ·
CN1CCSc2ccc(C(=O)Nc3ccc(Cl)cc3)cc21 | – | 59 | – | – | 37 | –
